Compound activity from PubChem.
Rtt109 HAT inh – C. albicans Rtt109 histone acetyltransferase inhibition; AID 540336; inhibition, % at 34.9 µM; Q5AAJ8; 0.16% of 330,000 active; purified Rtt109/Vps75, ThioGlo CoA-SH fluorescence, 4 h;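 active means inhibition of at least 50% in every replicate; inconclusive means best replicate reaches 50% inhibition but some replicates fall short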
ERp5 inh – inhibitors of human ERp5; Q15084; ERp5 insulin aggregation, absorbance 650 nm, 90 min; inhibition, % at 9.99 µM; 0.05% of 350,000 active;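 active means mean replicate inhibition above about 25%, with every replicate also reaching it, limit read from the data, passing the limit was not always enough; inconclusive means only one of those two criteria met; inactive means neither criterion met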
PDI inh – inhibitors of human protein disulfide isomerase | P07237 | PDI insulin aggregation turbidity, A650, 90 min | inhibition, % at 10 µM | 0.052% of 350,000 active | AID 588391;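 active means mean inhibition across replicates of 30% or more, whatever share of single replicates reach that level; inconclusive means mean inhibition below 30% while every single replicate reaches 30%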
SIRT5 inh – blocks human SIRT5 desuccinylation of peptide. AID 652115. Purified SirT5, succinyl-peptide AMC, trypsin-coupled fluorescence. 1.1% of 330,000 active. inhibition, % at 15 µM. Q9NXA8; in the data active means inhibition above about 15%; inconclusive means no clear call, values can overlap the other calls
Target sequence (Q9NXA8 whole entry, looked up): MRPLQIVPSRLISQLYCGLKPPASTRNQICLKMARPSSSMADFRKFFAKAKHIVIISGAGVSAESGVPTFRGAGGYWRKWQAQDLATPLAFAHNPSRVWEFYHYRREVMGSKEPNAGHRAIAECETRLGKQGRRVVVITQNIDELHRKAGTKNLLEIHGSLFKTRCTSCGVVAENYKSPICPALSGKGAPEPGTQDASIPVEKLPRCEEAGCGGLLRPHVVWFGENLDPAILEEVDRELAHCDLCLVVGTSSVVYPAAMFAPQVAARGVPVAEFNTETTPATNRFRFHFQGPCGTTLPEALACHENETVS
DENV2 CPE – inhibitors of DENV2 cytopathic effect; DENV2-infected cells, cytopathic effect rescue, plate reader; CPE inhibition, % at 9.99 µM; 1.7% of 350,000 active; in the data active means CPE inhibition above about 20%, passing the limit was not always enough; inconclusive means no clear call, values can overlap the other calls; tested in BHK-21 cells;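 further: 0% = median of neutral control wells and 100% = median of positive control wells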
* hit, by the source's call; ? = inconclusive; · = no result shown; ! = a repeat was not active. Only some compounds are listed: those with a hit (about 2.3% of all), similar ones and a draw of the others.

SMILES	Rtt109 HAT inh	ERp5 inh	PDI inh	SIRT5 inh	DENV2 CPE
C[C@H](CO)N1C[C@H](C)[C@@H](CN(C)Cc2ccc(F)cc2)Oc2ncc(C3=CCCC3)cc2C1=O	·	8	·	0	-5
Cc1ccc(S(=O)(=O)NCC[C@@H]2CC[C@@H](NC(=O)c3cnccn3)[C@@H](CO)O2)cc1	·	-1	·	9	?
C[C@H](CO)N1C[C@H](C)[C@H](CN(C)S(=O)(=O)c2ccccc2)Oc2ccc(N(C)C)cc2CC1=O	·	-6	·	2	2
C[C@H](CO)N1C[C@H](C)[C@H](CN(C)S(C)(=O)=O)Oc2ccc(NS(=O)(=O)c3ccc(F)cc3)cc2CC1=O	·	-6	·	1	-1
CO[C@@H]1CN(C)C(=O)c2ccc(NC(=O)c3cccc(F)c3)cc2OC[C@@H](C)N(C)C[C@@H]1C	·	2	·	-4	-2
C[C@@H]1CN([C@@H](C)CO)C(=O)c2cc(C#CCN(C)C)cnc2O[C@@H]1CN(C)C(=O)Nc1ccccc1F	·	-9	·	3	1
C[C@@H]1CCCCO[C@@H](CN(C)C(=O)c2ccncc2)[C@@H](C)CN([C@@H](C)CO)C(=O)c2cc(NS(=O)(=O)c3ccccc3)ccc2O1	·	-1	·	-3	11
Cc1ccc(C(=O)N/C(=C/c2cccs2)C(=O)NCCCn2ccnc2)cc1	9	-6	9	0	31*
COc1ccccc1NS(=O)(=O)c1cccc(C(=O)NCC(c2ccccc2OC)N2CCCC2)c1 (stereo not given)	6	3	-4	15*	-4
O=C(Nc1cc(F)ccc1F)N1CC(=O)N2[C@H](C1)[C@H](c1ccc(C#CC3CCCCC3)cc1)[C@@H]2CO	·	0	·	18*	-13
C[C@@H]1CN([C@H](C)CO)C(=O)c2cc(NC(=O)CCC(F)(F)F)ccc2O[C@@H](C)CCCCO[C@H]1CN(C)Cc1ccc(Cl)c(Cl)c1	·	0	·	1	71*
COc1ccccc1NC(=O)N[C@@H]1CC[C@@H](CCNC(=O)c2ccc3c(c2)OCO3)O[C@@H]1CO	·	2	·	1	7
CN(C)C(=O)c1cccc(-c2ccc3c(c2)[C@H]2[C@H](CCN2C(=O)c2ccccc2)[C@@H](CO)N3C)c1	·	-6	·	15*	-8
COc1cccc(C#Cc2ccc3c(c2)[C@@H]2[C@@H](CCN2C(=O)c2ccc(F)cc2)[C@@H](CO)N3)c1	·	·	·	·	26*
C/C=C/c1ccc([C@H]2[C@@H](CO)N(CC3CCCCC3)[C@@H]2CNC(C)C)cc1	·	-4	·	19*	-4
Cc1cccnc1NC(=O)c1ccc(S(=O)(=O)N2CCCC2)cc1	·	1	-2	-3	65*
Cc1noc(C)c1S(=O)(=O)Nc1ccc2c(c1)C(=O)N([C@@H](C)CO)C[C@@H](C)[C@@H](CN(C)C(=O)NC1CCCCC1)OCCCC[C@@H](C)O2	·	-1	·	4	0
CCCN1C[C@H](C)[C@@H](OC)CN(C)C(=O)c2cc(NS(=O)(=O)c3ccccc3)ccc2OC[C@H]1C	·	9	·	31*	16
C[C@@H]1CN([C@H](C)CO)C(=O)Cc2cc(NC(=O)CCCCCC(=O)Nc3ccccc3N)ccc2O[C@@H]1CN(C)CC1CC1	·	5	·	-2	11
OC[C@@H]1[C@@H](c2ccccc2)C2(CN(CC3CCOCC3)C2)N1Cc1nccs1	·	-4	·	0	51*
CCCCCCCCCCCCCCCCn1cc[n+](CC(C)=O)c1	112*	·	-69	·	·
C[C@@H]1CN([C@@H](C)CO)S(=O)(=O)c2ccc(-c3ccncc3)cc2O[C@H]1CN(C)C(=O)c1cccc(F)c1	·	-7	·	-2	-1
CCOC(=O)C1=C(c2ccccc2)N=c2s/c(=C\c3cccc(O)c3)c(=O)n2C1c1cccs1 (stereo not given)	3	·	61*	·	·
O=C(CN1CCN(S(=O)(=O)c2ccc(F)cc2)CC1)NC1CCCC1	-6	6	2	-3	-9
COc1ccc2nc(NC(=O)c3ccc([N+](=O)[O-])o3)sc2c1	-4	1	-3	2	21*
SMILES	Rtt109 HAT inh	ERp5 inh	PDI inh	SIRT5 inh	DENV2 CPE
COc1ccc(NC(=O)N(C)C[C@H]2Oc3ccc(NC(=O)c4ccncc4)cc3C(=O)N([C@@H](C)CO)C[C@@H]2C)cc1	·	10	·	·	·
CCc1ccc(OCC(O)CNC(C)(C)C)cc1 (stereo not given)	5	3	-7	1	1
CCC(=O)N1CCC2(CC1)CN(Cc1cc(F)ccc1F)[C@H](CO)c1c2c2ccc(OC)cc2n1C	·	-2	·	3	-5
O=C(O)c1ccccc1NS(=O)(=O)c1ccc(NN=Cc2ccccc2F)c([N+](=O)[O-])c1	17	-3	18	17*	2
CCCCCN(C(=O)CCc1cn(CCCCC)c2ccccc12)c1ccc(Oc2cccnc2)cc1	·	0	·	·	91*
c1ccc2c(c1)[nH]c1nc3nncn3nc12	-11	6	10	18*	7
COc1ccc(C(=O)Nc2ccc3c(c2)C(=O)N(C)C[C@H](OC)[C@H](C)CN[C@@H](C)CO3)cc1	·	2	·	0	14
COCC(=O)N1CCCCN2[C@@H](CO)[C@@H](c3ccc(-c4ccc(F)cc4)cc3)[C@@H]2C1	·	4	·	1	28*
S=c1nc2[nH]c3ccccc3c2n[nH]1	-3	4	-13	0	-2
O=C(NC1CCCC1)[C@@H]1[C@@H](CO)[C@@H]2Cn3c(ccc(-c4ccccc4)c3=O)[C@H]1N2CC1CC1	·	-2	·	-8	25*
COc1cccc(NC(=O)N2CC[C@@H]3[C@H]2c2cc(-c4cccc(OC)c4)ccc2N(C)[C@H]3CO)c1	·	-9	·	2	68*
COc1ccc(S(=O)(=O)Nc2ccc3c(c2)C(=O)N([C@@H](C)CO)C[C@@H](C)[C@@H](CN(C)Cc2ccc4c(c2)OCO4)OCCCC[C@@H](C)O3)cc1	·	0	·	4	-4
O=C(Cc1ccccn1)NCC[C@H]1CC[C@@H](NC(=O)CN2CCOCC2)[C@H](CO)O1	·	-2	·	2	1
CO[C@@H]1CN(C)C(=O)c2cc(NC(=O)Nc3ccc4c(c3)OCO4)ccc2OC[C@H](C)NC[C@@H]1C	·	8	·	·	-2
CS(=O)(=O)N1CC2(C1)[C@H](c1ccccc1)[C@@H](CO)N2C(=O)C1CCC1	·	-1	·	-5	15
C[C@H](CO)N1C[C@H](C)[C@H](CN(C)Cc2ccccc2)Oc2cc(C#C[C@@H](C)O)ccc2S1(=O)=O	·	0	·	1	-3
C[C@@H]1CN([C@@H](C)CO)C(=O)c2cc(C#CC3CC3)cnc2O[C@@H]1CN(C)S(C)(=O)=O	·	0	·	5	-2
CC1(C(=O)NS(C)(=O)=O)CCN1C(=O)C/C=C/c1ccccc1 (stereo not given)	·	0	4	0	61*
CCc1ccc(OCc2nnc(SCC(=O)NC3CCCCC3)o2)cc1	6	0	-13	-3	-6
Cc1cccc(-c2ccc([C@@H]3[C@@H](CO)N4CCCCN(S(=O)(=O)c5cccc(C)c5)C[C@@H]34)cc2)c1	·	4	·	5	21*
